From PubChem BioAssay
Calls of active or inactive are those of the source. Unless noted, the rule behind the calls is not given here.

How the values were obtained:
[1] = anti-His antibody binders, primary screen, artefact control for SMM control protein annotation, biochemical, small-molecule microarray, 635 nm fluorescence (AID 1128); conditions: anti-His Alexa647 antibody binding, higher = more signal;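 note: score merges feature fluorescence with signal-to-noise for each printed compound spot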
[2] = system: Human papillomavirus type 1a E7 protein (residues 1-88); assay: HPV1a E7 small-molecule binders, primary screen, biochemical, small-molecule microarray, residues 1-88, 635 nm (AID 1129); conditions: small-molecule microarray binding, fluorescence 635 nm; higher = more signal
[3] = biological target: Focal adhesion kinase 1 (Homo sapiens) (UniProt Q05397); assay: small-molecule microarray binders of FAK, primary screen, biochemical, 635/667 nm fluorescence, BSA, DTT (AID 1130); conditions: PTK2 binding, 635 nm fluorescence, higher = more signal;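 note: composite of spot emission at 667 nm and signal to noise over triplicate slides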
Sequence of Focal adhesion kinase 1 (Homo sapiens) (Q05397 whole entry, looked up): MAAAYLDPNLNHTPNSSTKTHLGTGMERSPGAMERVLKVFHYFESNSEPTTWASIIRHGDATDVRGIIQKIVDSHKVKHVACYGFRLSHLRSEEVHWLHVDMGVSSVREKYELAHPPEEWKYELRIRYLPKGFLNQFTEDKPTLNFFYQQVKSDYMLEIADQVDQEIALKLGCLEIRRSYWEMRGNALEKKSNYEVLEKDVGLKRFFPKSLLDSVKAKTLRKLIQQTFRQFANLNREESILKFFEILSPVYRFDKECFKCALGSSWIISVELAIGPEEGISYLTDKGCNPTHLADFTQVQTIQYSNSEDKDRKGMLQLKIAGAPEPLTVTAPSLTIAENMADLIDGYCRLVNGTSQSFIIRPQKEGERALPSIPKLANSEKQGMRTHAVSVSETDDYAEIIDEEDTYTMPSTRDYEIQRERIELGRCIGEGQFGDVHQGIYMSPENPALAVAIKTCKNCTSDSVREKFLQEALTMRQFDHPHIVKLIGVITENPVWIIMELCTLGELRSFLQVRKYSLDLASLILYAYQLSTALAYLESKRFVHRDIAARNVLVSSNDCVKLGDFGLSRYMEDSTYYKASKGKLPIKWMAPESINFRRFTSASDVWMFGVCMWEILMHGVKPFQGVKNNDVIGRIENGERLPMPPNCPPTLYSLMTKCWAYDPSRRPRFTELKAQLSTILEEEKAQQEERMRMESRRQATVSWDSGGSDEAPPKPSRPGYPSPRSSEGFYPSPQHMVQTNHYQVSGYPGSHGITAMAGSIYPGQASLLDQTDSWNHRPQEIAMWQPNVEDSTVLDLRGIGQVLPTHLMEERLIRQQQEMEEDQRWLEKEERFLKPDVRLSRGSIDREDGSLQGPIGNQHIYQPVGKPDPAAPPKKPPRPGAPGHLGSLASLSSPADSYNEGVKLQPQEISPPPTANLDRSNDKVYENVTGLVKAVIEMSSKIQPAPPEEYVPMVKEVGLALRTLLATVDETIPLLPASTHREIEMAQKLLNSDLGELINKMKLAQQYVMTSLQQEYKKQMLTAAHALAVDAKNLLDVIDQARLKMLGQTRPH

[4] = system: Fibrinogen (Alexa647-labelled); assay: fibrinogen binders on compound microarrays, profiling panel, artefact control for SMM control-protein annotation, biochemical, small-molecule microarray, 635/667 nm fluorescence (AID 1131); conditions: fibrinogen-A647 binding fluorescence, higher = more signal;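 note: z-score merges 667 nm fluorescence with per-spot signal-to-noise over triplicate slides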
[5] = biological target: Follistatin (Homo sapiens) (UniProt P19883); assay: follistatin binders on small-molecule microarrays, primary screen, biochemical, small-molecule microarray, 635/667 nm fluorescence (AID 1132); conditions: FST binding, 635 nm fluorescence, higher = more signal
Sequence of Follistatin (Homo sapiens) (P19883 whole entry, looked up): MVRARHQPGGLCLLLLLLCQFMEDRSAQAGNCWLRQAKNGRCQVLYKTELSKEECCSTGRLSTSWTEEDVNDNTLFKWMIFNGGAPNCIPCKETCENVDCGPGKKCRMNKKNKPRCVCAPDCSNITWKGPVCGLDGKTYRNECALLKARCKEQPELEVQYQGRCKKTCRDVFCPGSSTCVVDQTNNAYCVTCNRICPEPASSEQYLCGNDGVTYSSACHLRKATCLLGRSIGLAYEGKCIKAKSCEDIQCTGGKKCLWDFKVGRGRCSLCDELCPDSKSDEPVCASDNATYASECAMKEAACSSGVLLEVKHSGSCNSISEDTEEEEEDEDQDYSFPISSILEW

[6] = biological target: Fibroblast growth factor 2 (Homo sapiens) (UniProt P09038); assay: FGF2 binders on small-molecule microarrays, primary screen, biochemical, small-molecule microarray, 635/667 nm fluorescence (AID 1133); conditions: small-molecule microarray binding, FGF2, fluorescence 635/667; higher = more signal
Sequence of Fibroblast growth factor 2 (Homo sapiens) (P09038 whole entry, looked up): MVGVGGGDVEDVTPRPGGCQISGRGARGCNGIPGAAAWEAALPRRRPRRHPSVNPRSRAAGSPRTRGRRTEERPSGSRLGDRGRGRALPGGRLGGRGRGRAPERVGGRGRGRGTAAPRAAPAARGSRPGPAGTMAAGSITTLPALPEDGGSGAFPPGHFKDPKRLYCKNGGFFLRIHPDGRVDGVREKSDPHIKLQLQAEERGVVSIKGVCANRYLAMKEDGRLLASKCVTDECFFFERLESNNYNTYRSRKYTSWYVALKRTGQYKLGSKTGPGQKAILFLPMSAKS

[7] = mitochondrial membrane potential change in A549 cells, profiling panel, cell-based, JC-1 fluorescence, basal, 24 h, 100 nL (AID 1138); conditions: higher = more signal;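 note: A549 lung adenocarcinoma cells under basal conditions with no added stimulus; test concentration not given here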
Lefty1 = Lefty1 binders on small-molecule microarrays, primary screen, biochemical, small-molecule microarray, 635/667 nm fluorescence (AID 1139); conditions: small-molecule microarray binding, fluorescence 635/667; higher = more signal
[8] = system: wheat germ agglutinin (Triticum aestivum), Alexa647-labelled; assay: wheat germ agglutinin binders on compound microarrays, profiling panel, artefact control for SMM control-protein annotation, biochemical, small-molecule microarray, 635/667 nm fluorescence (AID 1140); conditions: WGA-A647 binding, 635 nm fluorescence, higher = more signal;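 note: score merges 667 nm feature emission with signal to noise over triplicate slides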
[9] = biological target: Luciferin 4-monooxygenase (Photinus pyralis) (UniProt P08659); assay: firefly luciferase enzyme inhibitors, primary screen, biochemical, luminescence, purified enzyme, 2006 set (AID 1141); conditions: SteadyGlo luminescence, 30 min, higher = more signal, called active from +8 up or from −8 down;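 note: cell-free assay with purified firefly luciferase at 100 ng per well in PBS; test concentration not given here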
Sequence of Luciferin 4-monooxygenase (Photinus pyralis) (P08659 whole entry, looked up): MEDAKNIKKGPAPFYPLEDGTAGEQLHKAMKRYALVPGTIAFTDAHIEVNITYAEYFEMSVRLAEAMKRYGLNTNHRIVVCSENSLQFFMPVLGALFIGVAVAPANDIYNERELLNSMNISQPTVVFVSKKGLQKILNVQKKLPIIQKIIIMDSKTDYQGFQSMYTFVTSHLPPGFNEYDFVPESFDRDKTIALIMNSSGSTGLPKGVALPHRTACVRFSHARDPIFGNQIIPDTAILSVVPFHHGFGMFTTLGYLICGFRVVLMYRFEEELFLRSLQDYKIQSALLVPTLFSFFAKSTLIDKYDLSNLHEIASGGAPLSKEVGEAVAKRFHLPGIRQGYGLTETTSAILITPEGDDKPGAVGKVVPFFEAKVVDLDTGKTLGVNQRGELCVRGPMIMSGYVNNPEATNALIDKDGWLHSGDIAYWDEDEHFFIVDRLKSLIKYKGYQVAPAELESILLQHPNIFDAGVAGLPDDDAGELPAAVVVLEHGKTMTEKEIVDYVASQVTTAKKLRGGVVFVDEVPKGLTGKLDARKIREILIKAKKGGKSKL

[10] = system: Wnt5a (protein binding on small-molecule microarray); assay: Wnt5a binders on small-molecule microarray, primary screen, biophysical, 635/667 nm fluorescence (AID 1142); conditions: 635 nm fluorescence, higher = more signal;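 note: fluorescence read at 667 nm with signal to noise per printed feature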
[11] = cell viability in Huh7 cells, primary screen, cytotoxicity control for HCV replication inhibitor project, CellTiter-Glo luminescence, basal, 48 h (AID 1143); conditions: Huh7 HCV replicon, higher = more signal, called active from +8 up or from −8 down;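 note: Huh7 hepatoma cells carrying a hepatitis C replication reporter with no stimulus; test concentration not given here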
[12] = P. aeruginosa biofilm formation inhibitors, primary screen, PAO1 strain, BacTiter-Glo luminescence, LB-PBS (AID 1144); conditions: 12 h, higher = more signal
[13] = CREB reporter modulators without forskolin, primary screen, cell-based, PC12, CRE-LacZ reporter, unstimulated (AID 1145); conditions: no forskolin, luminescence, 4.5 h, higher = more signal, called active from +8 up or from −8 down
[14] = CREB reporter modulators under forskolin, primary screen, cell-based, PC12, CRE-LacZ reporter, forskolin-stimulated (AID 1146); conditions: luminescence, 4.5 h, higher = more signal, called active from +8 up or from −8 down;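 note: PC12 cells with 6xCRE LacZ reporter stimulated by forskolin 10 µM; beta-galactosidase reporter signal reflecting CREB driven transcription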
[15] = biological target: Streptavidin (Streptomyces avidinii) (UniProt P22629); assay: streptavidin binders on small-molecule microarray, primary screen, artefact control for SMM compound annotation, biophysical, 635/667 nm fluorescence (AID 1147); conditions: streptavidin binding, higher = more signal;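 note: signal reflects streptavidin binding to arrayed compounds as a control protein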
Sequence of Streptavidin (Streptomyces avidinii) (P22629 whole entry, looked up): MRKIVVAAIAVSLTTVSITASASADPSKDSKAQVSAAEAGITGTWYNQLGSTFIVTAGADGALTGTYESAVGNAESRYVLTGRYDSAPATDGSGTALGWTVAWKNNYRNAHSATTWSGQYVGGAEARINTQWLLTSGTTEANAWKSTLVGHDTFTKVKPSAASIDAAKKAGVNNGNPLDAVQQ

[16] = small-molecule binders of probe aInhba, primary screen, biochemical, small-molecule microarray, 635/667 nm fluorescence (AID 1148); conditions: higher = more signal;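 note: score merges 667nm spot fluorescence with signal-to-noise for antibody binding to printed compounds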
Torsin-1A (Homo sapiens) [17] = biological target: Torsin-1A (Homo sapiens) (UniProt O14656); assay: torsin A binders from cell lysate, primary screen, small-molecule microarray, wild-type, 635/667 nm (AID 1149); conditions: COS7 hTOR1A-WT lysate, 635 nm fluorescence, higher = more signal
Sequence of Torsin-1A (Homo sapiens) (O14656 whole entry, looked up): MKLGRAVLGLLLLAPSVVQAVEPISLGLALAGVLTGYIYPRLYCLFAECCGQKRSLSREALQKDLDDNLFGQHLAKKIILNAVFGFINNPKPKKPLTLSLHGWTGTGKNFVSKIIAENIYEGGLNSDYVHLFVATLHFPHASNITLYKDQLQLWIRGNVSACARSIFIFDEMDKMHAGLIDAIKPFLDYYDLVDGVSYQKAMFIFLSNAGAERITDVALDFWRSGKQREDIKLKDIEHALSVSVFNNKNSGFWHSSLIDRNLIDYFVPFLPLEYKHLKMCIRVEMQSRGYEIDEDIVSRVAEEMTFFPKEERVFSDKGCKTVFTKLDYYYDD

Torsin-1A (Homo sapiens) [18] = biological target: Torsin-1A (Homo sapiens) (UniProt O14656); assay: small-molecule binders of mutant TOR1A in lysate, primary screen, cell lysate, small-molecule microarray, COS7 lysate, 635/667 nm fluorescence (AID 1150); conditions: COS7 hTOR1A mutant lysate, 635 nm fluorescence, higher = more signal;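 note: score pools 667 nm emission and signal to noise measuring lysate protein binding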
[19] = system: Sonic hedgehog protein (Shh); assay: small-molecule binders of Shh protein, primary screen, biochemical, small-molecule microarray, 635/667 nm fluorescence (AID 1151); conditions: small-molecule microarray binding, 635 nm fluorescence; higher = more signal;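 note: Shh protein binding to compounds spotted on small-molecule microarray slides; score combines spot fluorescence intensity with signal-to-noise across triplicate slides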

Row | SMILES | composite z-score [1] | composite z-score [2] | composite z-score [3] | composite z-score [4] | composite z-score [5] | composite z-score [6] | z-score [7] | composite z-score (Lefty1) | composite z-score [8] | z-score [9] | composite z-score [10] | z-score [11] | z-score [12] | z-score [13] | z-score [14] | composite z-score [15] | composite z-score [16] | composite z-score (Torsin-1A (Homo sapiens) [17]) | composite z-score (Torsin-1A (Homo sapiens) [18]) | composite z-score [19]
1 | C=C(CCCC)C(=O)CC[C@@H](OC(C)=O)c1ccccc1OCCO | -0.848 | -0.806 | -0.523 | -1.75 | -0.245 | -0.508 | 0.846 | -0.0521 | -0.788 | -1.33 (inactive) | -0.283 | -3.08 (inactive) | -0.206 (inactive) | 9.35 (active) | -0.841 (inactive) | -0.484 | -0.024 | -0.0615 | 0.915 | 0.276
2 | CCCC[C@@H]1C[C@H]1[C@@H](NC(=O)c1cccs1)c1ccc(Cl)cc1 | -0.492 | -1.19 | -0.393 | -1.26 | -1.44 | -1.6 | -0.363 | -1.58 | -0.746 | 0.191 (inactive) | -0.29 | -3.19 (inactive) | -0.288 (inactive) | 0.39 (inactive) | 0.958 (inactive) | -1.05 | -0.224 | -0.989 | -1.01 | -1.75
3 | COc1cc(CO)cc(I)c1O[C@H]1C=C(C(=O)NCCO)C[C@@H](N(CC2CCCCC2)C(=O)c2cc3ccccc3oc2=O)[C@@H]1O | 0.309 | 0.238 | -0.071 | 1.02 | 0.175 | 1.17 | 0.272 | 0.275 | 0.516 | -0.462 (inactive) | 0.159 | -0.0365 (inactive) | -0.143 (inactive) | 1.13 (inactive) | -1.27 (inactive) | 0.745 | -0.0332 | 0.0653 | 0.0077 | 0.568
4 | COCCCNC(=O)[C@@]1(c2ccc([N+](=O)[O-])cc2)CC(=O)N(C2CCCCC2)[C@@H]1c1ccc(CO)cc1 | 1.13 | 0.542 | 0.643 | -0.523 | -0.0809 | 0.269 | 0.612 | -1.4 | -0.273 | -0.501 (inactive) | -0.155 | -1.72 (inactive) | 0.0997 (inactive) | -0.269 (inactive) | 0.207 (inactive) | -0.826 | -0.417 | 0.661 | -0.699 | -0.256
5 | CCC#CCN(Cc1ccccc1Br)[C@H](/C=C/c1ccccc1)[C@@H](O)Cc1ccccc1 | 0.017 | -0.518 | -0.0168 | -0.58 | -0.886 | -1.48 | -0.565 | -0.978 | -0.518 | -0.686 (inactive) | -0.659 | -1.45 (inactive) | 0.282 (inactive) | 2.94 (inactive) | 0.272 (inactive) | -0.312 | -0.179 | -0.586 | -0.542 | -1.18
6 | CC(=O)NCCCC[C@@H]1NC(=O)[C@H]2C[C@@H](C(=O)NCCCCCCN(C)C)[C@@H](c3cccc(OCCO)c3)N2C1=O | 2.66 | 1.2 | 1.15 | 0.478 | 1.37 | 1.33 | -0.153 | 1.57 | 0.797 | -0.805 (inactive) | 0.906 | -0.102 (inactive) | -0.542 (inactive) | 0.0084 (inactive) | 0.172 (inactive) | 0.369 | 0.222 | 1.37 | 1.88 | 2.22
7 | COc1cc2c(cc1OC)CN(C(=O)[C@H]1[C@@H]3C(=O)O[C@@H](c4ccccc4)[C@@H](c4ccccc4)N3[C@@H](c3ccc(O)cc3)[C@]13C(=O)Nc1ccc(C#CC4(O)CCCCCC4)cc13)CC2 | 1.5 | 1.23 | 1.02 | 0.86 | 1.28 | 1.71 | -1.23 | 0.59 | 1.31 | -0.409 (inactive) | 0.723 | -0.715 (inactive) | -0.785 (inactive) | 0.425 (inactive) | 0.603 (inactive) | 2.42 | 0.472 | 0.601 | 1.36 | 1.39
8 | COc1ccc([C@H]2C[C@H]3C(Br)=C[C@]2(OC)C(=O)[C@]32CO2)cc1 | 1.2 | 0.0022 | -0.458 | -0.278 | 0.276 | 1.2 | -1.02 | -0.1 | -0.06 | 0.909 (inactive) | -0.225 | 0.147 (inactive) | -0.64 (inactive) | 0.586 (inactive) | 2.58 (inactive) | -0.0817 | -0.128 | 0.806 | -0.278 | -0.038
9 | Cc1cc(C)c(C(O)C2C=CC3C(=O)N(C)C(=O)C3N2N2CCCCC2)c(C)c1 (stereo not given) | 2.16 | 1.18 | -0.193 | 0.985 | 1.28 | 0.994 | 0.85 | -0.0675 | 0.799 | 0.915 (inactive) | 0.423 | 1.09 (inactive) | -0.276 (inactive) | -0.14 (inactive) | 0.56 (inactive) | 1.4 | 0.233 | 0.0592 | 0.251 | 0.375
10 | C[C@H]1C2[C@H](Cc3ccccc3)NC(=O)[C@]23C(=O)N[C@H](Cc2ccccc2)C(=O)N[C@@H](Cc2ccccc2)C(=O)NC/C=C\C/C=C/C3[C@@H]2O[C@]12C (stereo not given in full) | 0.133 | -0.318 | 0.838 | -1.84 | 0.162 | 0.0748 | 0.298 | -0.0066 | -0.125 | -1.06 (inactive) | 0.0327 | -3.18 (inactive) | 0.593 (inactive) | 0.311 (inactive) | -1.85 (inactive) | -0.214 | 0.173 | -0.0236 | 0.147 | 1.65
